High-throughput results deposited in PubChem BioAssay by National Center for Advancing Translational Sciences (NCATS).
An excerpt weighted towards active compounds, which were near 21% of everything screened.
HCV inhibitor: qHTS Assay for Inhibitors of Hepatitis C Virus (HCV) | Huh7.5.1 HCVcc-Cre infection, luciferase reporter, 44 h | Potency, µM (titrated, usually from 41.8 µM), without a hit: at the highest dose activity change, negative = inhibition, hits mostly inhibitors | 3.4% of 340,000 active; further: potency means the concentration at half of the fitted maximal effect; on the % scale 0 is the no-effect control and ±100 the full control effect
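Compounds are dispensed onto cells plated 4 h earlier at 1,000 per well, with HCVcc-Cre virus (about 0.5 moi) added next. Following 44 h of culture, luminescent signal is measured for 15 sec after 15 min with substrate at room temperature.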
AMA1-RON2 inh: qHTS for Inhibitors of AMA1-RON; Towards Development of Antimalarial Drug Lead: Primary Screen; Plasmodium falciparum AMA1 (3D7) - RON2 peptide interaction; AlphaScreen AMA1-biotinylated RON2 peptide binding; Potency, µM (doses to about 58.2 µM), for inactives: top-dose activity change, negative = inhibition, most hits filed as inhibitors; 0.2% of 360,000 active; AID 720542, 2013;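 further: potency means the concentration at half of the fitted maximal effect; 0% = vehicle wells and -100% = peptide control; nearly all actives have a fitted effect of over 45% in size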
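AMA1 (3D7) with his tag at 25 nM final met compounds first, then biotinylated RON2 peptide at 25 nM; detection used donor plus acceptor beads, 10 µg/mL apiece, read by AlphaScreen after 30 min at room temperature.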
Pf growth 48h: Primary qHTS for delayed death inhibitors of the malarial parasite plastid, 48 hour incubation; P. falciparum luciferase growth in erythrocytes, 48 h; Potency, µM (top dose mostly 28.7 µM), without a hit: at the highest dose activity change, negative = inhibition, actives largely listed as inhibitors; 5.9% of 310,000 active; AID 504832, 2011; further: potency means the concentration at half of the fitted maximal effect; on the % scale 0 is the no-effect control and ±100 the full control effect
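Luminescence readout; reporter = integrated firefly luciferase in P. falciparum. RBC culture at 2% hematocrit, 0.1% parasitemia final, 37 C/5% CO2; decreased signal taken as growth inhibition.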
CHX counter: Cycloheximide Counterscreen for Small Molecule Inhibitors of Shiga Toxin. 12% of 300,000 active. AID 2314, 2010. max response, %. cell reporter, cycloheximide protein synthesis inhibition counterscreen; in the data active means max response mostly above about 13%, no sharp cut-off; inactive means mostly below about 14%; further: read at 38.3 µM for the half of the compounds with a filed dose; 0% is about no effect
Shiga toxin inh: A qHTS for Small Molecule Inhibitors of Shiga Toxin | Vero cells, Shiga toxin protein synthesis inhibition reporter | inhibition, % at 38.7 µM | 9.2% of 290,000 active | AID 2315, 2010; in the data active means inhibition mostly above about 28%, no sharp cut-off; inactive means mostly below about 43%; further: 0% is about no effect
Pf growth 96h: Primary qHTS for delayed death inhibitors of the malarial parasite plastid, 96 hour incubation; P. falciparum luciferase reporter growth, 96 h; AID 504834, 2011; Potency, µM (series often up to 28.7 µM), for the others: top-dose activity change, negative = inhibition, most hits filed as inhibitors; 6.9% of 320,000 active; further: potency means the concentration at half of the fitted maximal effect; on the % scale 0 is the no-effect control and ±100 the full control effect
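P. falciparum expressing integrated firefly luciferase grown in erythrocytes (2% hematocrit, 0.05% parasitemia final) with compounds for 96 hours at 37 C, 5% CO2. Growth inhibition read as loss of luminescence after adding luciferase detection reagent.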
Numbers without * were called inactive; ? = inconclusive; nt = not tested or not shown. Unless noted, the call rests on the fitted dose curve; in most records, active means well fitted curve in the direction sought with a large enough effect; inconclusive means small, poorly fitted or top-dose-only effect, or another doubt; inactive means no such curve, though single readings can be large; an effect the other way counts as inactive or inconclusive.

SMILES | HCV inhibitor | AMA1-RON2 inh | Pf growth 48h | CHX counter | Shiga toxin inh | Pf growth 96h
CCN(CC)C(=O)CSc1nc(N)c(C#N)c(-c2cccs2)c1C#N | -17% | -5% | ? | -4 | -8 | ?
COc1ccc(C(=O)c2oc3ccc(OC)cc3c2N)cc1 | -3% | 42% | 145% | 29* | 70* | ?
CCOc1ccc(NC(=O)NCc2ccco2)cc1 | 1% | -8% | 27% | 12* | 25 | 4%
Cc1ccc2c(NC(=S)NC(=O)c3ccccc3)cccc2n1 | ? | 35% | 14% | 10 | 3 | 58%
CC(OC(=O)c1cc(=O)[nH]c2ccccc12)C(=O)Nc1ccccc1F (centres undefined) | 22% | -13% | 8% | nt | nt | 22%
O=C(Nc1ccc(C(=O)N2CCCCC2)cc1)[C@H]1O[C@@H](n2ccc(=O)[nH]c2=O)[C@H](O)[C@@H]1O | nt | 19% | nt | nt | nt | nt
CC(=O)c1cccc(NC(=O)c2ccc(C(=O)Nc3cccc(C(C)=O)c3)nc2)c1 | 1% | -8% | 4% | -4 | 39 | ?
CCOc1ccccc1/C=N/OCC(=O)NCc1ccc(F)cc1 | 4µM* | 12% | -5% | -1 | -3 | 17%
O=C(NC1CC1)c1ccc(COc2ccc(F)cc2)o1 | -21% | 0% | ? | 14 | 25 | ?
O=C1c2ccccc2C(c2nnnn2-c2ccc3c(c2)OCCO3)N1C1CC1 (centres undefined) | nt | 1% | nt | nt | nt | nt
COC(=O)c1ccc(-c2ccc(/C=N/NC(=O)CC3(C)OCCCO3)o2)cc1 | 9% | 9% | 26% | 36* | 43* | 6%
COc1ccc(NC(=O)CN2CCN(CC#N)CC2)cc1 | 18% | -3% | -12% | -2 | nt | -1%
CCN(C(=O)c1ccc(Cl)c(S(=O)(=O)Nc2c(C)n(C)n(-c3ccccc3)c2=O)c1)c1ccccc1 | -10% | -3% | nt | nt | nt | nt
N#Cc1ccc(-c2csc(NC3=NCCCCC3)n2)cc1 | ? | 35% | -8% | 20* | 73* | -41%
CCN(CC)S(=O)(=O)c1cccc(-c2nnc(SCC(=O)NCCC3=CCCCC3)n2N)c1 | -26% | -17% | -16% | 2 | -8 | 12µM*
Cc1cc(=O)[nH]c2nc3ccccc3n12 | nt | -16% | nt | nt | nt | nt
Cc1ccc2nc(NCCCO)nc(-c3ccccc3)c2c1 | ? | 2% | nt | -3 | -13 | ?
O=C(O)c1ccc(S(=O)(=O)NCC2CCCO2)cc1 (centres undefined) | 1% | -4% | 308% | -2 | -25 | 37%
O=C(O)C1C2CCC(O2)C1C(=O)Nc1ccc(F)c(Cl)c1 (centres undefined) | 9% | -13% | 9% | -3 | -5 | 12µM*
CCOc1cc(/C=N/O)cc(Cl)c1OC | 11µM* | -4% | 34% | -7 | -12 | ?
CCc1ccc(Nc2nnc(SCC(=O)N(C)C3CCS(=O)(=O)C3)s2)cc1 (centres undefined) | -2% | 19% | 9.3µM* | 17* | 23 | ?
COc1ccc(NC(=O)c2ccc(Cl)c(S(=O)(=O)N3CC(C)OC(C)C3)c2)cn1 (centres undefined) | 3.2µM* | 0% | 8.3µM* | nt | nt | 10µM*
C=CCN1CCN(C(=O)c2cc3c(s2)CCC(CC)C3)CC1 (centres undefined) | -5% | 0% | 21% | 37* | 50* | 3%
O=C(NCc1ccccc1)c1cccn(Cc2cccc(Cl)c2)c1=O | ? | -2% | -29% | -1 | 14 | ?
COc1ccc(N2Cc3ccccc3C2)cc1Cl | ? | 3% | ? | 22* | 87* | 27%
Nc1nc(NCc2ccco2)nc(Nc2ccc(F)cc2)c1[N+](=O)[O-] | 2% | -5% | ? | -1 | 26 | -8%
